A selection: hits, their analogues and other compounds. The true share with any hit is near 7.5%.
KinaseGlo FLuc – Kinase-Glo luciferase inhibition (counter-screen). Q27757. Kinase-Glo luciferase, ATP luminescence, 8 min. Potency, µM (titrated, usually from 38.3 µM), for the others: top-dose activity change, negative = inhibition, usual class: inhibitors. hit rate 0.28% among 200,000. AID 1379; also: % is scaled to controls: 0 for no effect and ±100 for the full control effect; nearly all actives have a fitted effect of over 60% in size
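Recombinant Kinase-Glo luciferase, 10 uM ATP (linear range), luciferin; imidazole pH 7.2 / KCl / MgCl2 / Tween / BSA buffer; 8 min RT; luminescence.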
NPC1 promoter act – activators of NPC1 promoter | hit rate 2.4% among 320,000 | Potency, µM (highest dose often 9.22 µM), for inactives: top-dose activation, most hits filed as activators | Huh7 NPC1 promoter luciferase reporter, 24 h; also: % of control where 0% means no effect; nearly all actives have a fitted effect of over 60% in size
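In 1536-well qHTS, Huh7 cells harboring an NPC1 promoter–luciferase construct received compound for 24 h; activation was quantified by luminescence following luciferase reagent addition.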
SMN2 splice enh – increases expression of the SMN2 splice variant | Potency, µM (highest dose often 46.1 µM), without a hit: at the top dose activity change, positive = activation, usual class: activators | HEK293 SMN2-luciferase splicing reporter, luminescence, 30-36 h | AID 1458 | hit rate 2.8% among 210,000; also: % of control where 0% means no effect; nearly all actives have a fitted effect of over 55% in size
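HEK293 cells carry an SMN2 minigene-luciferase reporter in which exon 7 inclusion puts luciferase in frame. Cells were seeded at 2000 cells/well, attached for 10-12 hours, then exposed to compounds for 30-36 hours at 37C before ONE-Glo luminescence.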
ELG1 genotoxic – induces genotoxicity in HEK293T cells with luciferase-tagged ELG1. HEK293T ELG1-luciferase reporter, luminescence, 16 h. Potency, µM (series often up to 46 µM), inactives show at the highest dose activity change, positive = activation, actives largely listed as activators. hit rate 1.3% among 330,000; also: % of control where 0% means no effect; nearly all actives have a fitted effect of over 60% in size
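16 hr compound incubation (37 °C, 5% CO2) of HEK293T cells carrying luciferase-tagged ELG1; luciferase then measured by ONE-Glo luminescence after 30 min at RT.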
Rab9 prom act – activators of Rab9 promoter. Huh7 Rab9 promoter-luciferase reporter, luminescence, 24 h. Potency, µM (titrated, usually from 9.22 µM), inactives show at the top dose activation, negative = inhibition, hits mostly activators. hit rate 2.8% among 320,000. AID 485297; also: % of control where 0% means no effect; nearly all actives have a fitted effect of over 60% in size
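Steps: seed 1500 Huh7 Rab9-luc cells per well, rest 2 h at 37 °C; add compound in DMSO; incubate 24 h; add luciferase reagent, 10 min ambient; read luminescence.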
FLuc counter – firefly luciferase modulation, counter-screen for miR-21 project | P08659 | purified FLuc, Km substrates, luminescence inhibition | Potency, µM (highest dose often 57.5 µM), without a hit: top-dose activity change, negative = inhibition, usual class: inhibitors | hit rate 6.9% among 360,000;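 also: plate controls were vehicle for no effect and reference inhibitor for full effect; nearly all actives have a fitted effect of over 55% in size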
Target sequence (P08659 whole entry, looked up): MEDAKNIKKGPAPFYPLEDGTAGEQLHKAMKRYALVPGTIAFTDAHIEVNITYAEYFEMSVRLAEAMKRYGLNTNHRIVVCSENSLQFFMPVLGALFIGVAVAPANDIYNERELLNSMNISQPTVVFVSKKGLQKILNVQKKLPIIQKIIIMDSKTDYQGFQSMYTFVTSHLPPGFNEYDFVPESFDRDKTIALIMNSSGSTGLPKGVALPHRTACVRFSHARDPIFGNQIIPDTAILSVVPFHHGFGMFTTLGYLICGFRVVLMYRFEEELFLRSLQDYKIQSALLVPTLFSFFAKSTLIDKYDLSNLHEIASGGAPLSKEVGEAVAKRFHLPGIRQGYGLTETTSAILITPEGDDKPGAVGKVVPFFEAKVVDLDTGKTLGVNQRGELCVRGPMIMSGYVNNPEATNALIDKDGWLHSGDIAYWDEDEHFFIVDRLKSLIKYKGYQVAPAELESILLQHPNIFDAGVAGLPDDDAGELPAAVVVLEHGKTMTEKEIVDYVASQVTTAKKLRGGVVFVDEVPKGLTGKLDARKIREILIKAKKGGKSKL
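Purified P. pyralis luciferase, 10 nM final, with Km-level 10 uM D-luciferin and 10 uM ATP in 50 mM Tris acetate pH 7.5, 10 mM Mg acetate, 0.01% Tween-20, 0.05% BSA; 6-point qHTS titration about 60 µM downward; luminescence read.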
Numbers without * were called inactive; ? = inconclusive; · = no result shown; [ ] = dose if it differs, or a comment. Calls follow the shape of the dose curve; as a rule, active = well fitted curve in the direction sought with a large enough effect; inconclusive = small, poorly fitted or top-dose-only effect, or another doubt; inactive = no such curve, though single readings can be large; an effect the other way counts as inactive or inconclusive. Potency is read from the fitted curve at half-maximal effect.

SMILES	KinaseGlo FLuc	NPC1 promoter act	SMN2 splice enh	ELG1 genotoxic	Rab9 prom act	FLuc counter
CCOC(=O)c1ccc(NC(=S)N(CCN(C)C)Cc2cccs2)cc1	7%	-8%	3.5µM*	-11%	-1%	-1%
COCCCNC(=S)N/N=C/c1ccccc1O	·	?	·	2%	?	12µM*
COc1ccccc1Nc1nn2c(=O)c3ccc(C(=O)NC4CCCCC4)cc3nc2s1	·	·	·	·	·	-7%
Cc1cccc(/C(N)=N/OC(=O)c2ccc3c(c2)OCO3)c1	10µM*	2.8µM*	25µM*	9.2µM*	2.8µM*	0.19µM*
CCc1ccc(CNC(=O)c2ccc(CSc3nc4ccncc4n3Cc3ccccc3)cc2)cc1	·	·	-23%	·	·	-11%
COC(=O)c1ccccc1NC(=O)CSc1nc2ccsc2c(=O)n1CCC(C)C	·	·	·	·	·	-3%
Cc1ccc(C(=O)Nc2ccc3c(c2)ncn3C)cc1	1%	3.2µM*	2.5µM*	?	4µM*	-3%[2.3 µM]
O=c1cc(-c2ccccc2)c2cc(Cl)c3c(c2o1)CN(Cc1ccccc1)CO3	·	·	-5%	·	·	-18%
CCn1c(=O)cc(SCC(=O)NCCc2cccc(C)c2)c2ccccc21	·	·	9%	·	·	-12%
CSc1nc2ccc3nc(NC(=O)c4cccs4)sc3c2s1	-2%	3.2µM*	7%	?	4µM*	2.1µM*
Cn1c(=O)c2c(SCC(=O)NCc3ccco3)nc(-c3ccccc3)nc2n(C)c1=O	·	·	·	·	·	-2%
Cc1ccc(OCC(=O)Nc2ccc(O)c(C(=O)O)c2)cc1C	3%	1%	-4%	2%	1%	17µM*
CCN(CC)C(=O)CSc1ncnc2c1nnn2-c1ccc(OC)cc1	-8%	-2%	-27%	4%	1%	?
CCC(=O)N1CCc2cc(Br)cc(S(=O)(=O)N3CCN(c4ccc(C)cc4)C(C)C3)c21 (stereo not drawn)	·	·	9%	·	·	3%
O=c1cnnc(N/N=C/c2cccs2)[nH]1	·	3%	·	-4%	0%	-3%
CC(=O)Nc1ccccc1OCc1nnc(-c2ccccc2Cl)o1	·	9%	·	0%	18%	?
O=C(Nc1ccccc1Br)N1CCC(CN2CCCC2)CC1	·	·	·	·	·	2%
O=C(c1cc(-c2ccc(Br)cc2)nc2ccccc12)N1CCC1	·	-1%	·	-9%	-7%	17µM*
CC(C)n1cnc2c(Nc3ccc(C(=O)O)cc3)nc(Cl)nc21	·	?	·	?	18%	12µM*
CSc1cccc(NC(=O)CN2C(=O)COc3ccc(Cl)cc32)c1	·	·	-25%	·	·	-4%
CCOC(=O)c1c(C)oc2ncnc(Nc3cc(Cl)ccc3OC)c12	·	·	·	·	·	2%
CN(C1CCCCC1)S(=O)(=O)c1ccc2c(c1)c(=O)c(C(=O)N1CCN(c3ccccc3)CC1)cn2C	·	·	4%	·	·	-2%
Cc1ccc(CNc2ccc3c(c2)nc(C)n3C)cc1	·	0.56µM*	·	2.1µM*	0.63µM*	4.3µM*
CCCCNc1nc(C)nc2c1nc(-c1ccccc1)n2CCCN(C)C	-3%	·	-16%	·	·	·
COC(=O)C(C)Oc1ccc2c(c1)O/C(=C\c1ccco1)C2=O (stereo not drawn)	·	-5%	·	0%	-8%	3µM*
O=C(COC(=O)c1cccc(S(=O)(=O)NCc2ccccc2)c1)NC1CC1	·	·	·	-1%	·	·
CC(C)COc1ccc(C(=O)Nc2cc3nn(-c4ccccc4)nc3cc2Cl)cc1	·	·	-2%	·	·	-2%
CCN(CC)S(=O)(=O)c1cc(C(=O)OCC(=O)Nc2ccc(-c3nc4ccc(C)cc4s3)cc2)ccc1F	1%	0.4µM*	1.6µM*	10µM*	0.32µM*	5.4µM*
Cc1cccc(Nc2nnc(SC3CCOC3=O)s2)c1C (stereo not drawn)	-1%	-4%	1%	0%	3%	?

Screens (PubChem BioAssay)
